{
  "source": "PubChem BioAssay (NCATS)",
  "note": "Inconclusive results are not listed. Unmarked numbers belong to inactive results. Active and inactive are the calls of the source. Calls follow the shape of the dose curve; as a rule, active = well fitted inhibition curve with a large enough effect; inconclusive = small, poorly fitted or top-dose-only effect; inactive = no such curve, though single readings can be large or run the other way.",
  "data": [
    {"target": "Retinaldehyde dehydrogenase 3 (Homo sapiens) (UniProt P47895)", "assay": "qHTS for Inhibitors of the Aldehyde Dehydrogenase Family (ALDH1A3) Primary screen (AID 2061315);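 also: plate controls were DMSO vehicle for no effect and reference inhibitor for full effect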", "conditions": "ALDH inhibition qHTS; series mostly up to 56 µM; activity change, negative = inhibition: at the top concentration", "values": [
      {"smiles": "CC1CN(c2cc3c(cc2F)c(=O)c(C(=O)O)cn3-c2ccc(F)cc2F)CCN1", "note": "(stereo not given)", "activity change, negative = inhibition": "3.3%"},
      {"smiles": "Cc1ccc(S(=O)(=O)Nc2cccc3cccnc23)cc1", "activity change, negative = inhibition": "6.2%"},
      {"smiles": "COc1nccc(-c2nc(Nc3ccc(F)c(F)c3)c3ccccc3n2)c1Cl", "activity change, negative = inhibition": "-7.3%"},
      {"smiles": "CSc1ccc(CNc2ncnc3ccc(-c4c(C)noc4C)cc23)cc1", "activity change, negative = inhibition": "9.34%"},
      {"smiles": "COc1cc(F)c(S(=O)(=O)N2CCN(S(=O)(=O)c3ccc4c(c3)OCCO4)CC2)c(F)c1", "activity change, negative = inhibition": "19.2%"},
      {"smiles": "Cn1ccc2cc(-c3ccc4ncnc(NCc5cccnc5)c4c3)ccc21", "activity change, negative = inhibition": "-1.77%"},
      {"smiles": "Cc1ccc(S(=O)(=O)Nc2cnccc2C(=O)Nc2nc(-c3ccc(C)c(C)c3)cs2)cc1", "activity change, negative = inhibition": "32.7%"},
      {"smiles": "CC(=O)Nc1nc(-c2ccc3c(c2)CCN3C(=O)c2ccccc2C)c(C)s1", "activity change, negative = inhibition": "-6.07%"},
      {"smiles": "COc1ccc(C2=Nn3c(nnc3-c3ccccc3Cl)SC2)cc1OC", "activity change, negative = inhibition": "17.9%"},
      {"smiles": "O=C(O)c1ccc(-c2noc(-c3ccccc3C(F)(F)F)n2)cc1", "activity change, negative = inhibition": "-17.4%"},
      {"smiles": "Cc1ccc(S(=O)(=O)n2cc(C(=O)Nc3nc(-c4ccccc4)cs3)c3ccccc32)cc1", "activity change, negative = inhibition": "1.58%"},
      {"smiles": "CCOC(=O)c1ccc(-n2cnc3c(c2=N)C(c2cccc(OC)c2)c2c(ccc4ccccc24)O3)cc1", "note": "(stereo not given)", "activity change, negative = inhibition": "13.9%"},
      {"smiles": "C=C(C)c1cc2c(s1)c1cnn(Cc3ccccc3F)c(=O)c1n2C", "activity change, negative = inhibition": "-1.07%"},
      {"smiles": "N#Cc1ccc(C(=O)NCC(=O)OC(C(=O)Nc2cc(C(F)(F)F)ccc2Cl)c2ccccc2)cc1", "note": "(stereo not given)", "activity change, negative = inhibition": "15.8%"},
      {"smiles": "CCOC(=O)c1ccc(-c2ccc3ncnc(NCc4csc(C)n4)c3c2)o1", "activity change, negative = inhibition": "-4.25%"},
      {"smiles": "CC1=C(C(=O)Nc2ccccc2C)C(c2ccccc2Br)N=C(Nc2nc3ccccc3o2)N1", "note": "(stereo not given)", "activity change, negative = inhibition": "15.4%"},
      {"smiles": "Cc1cc(NC(=O)Nc2cccc(-c3ccncc3)n2)ccc1Cl", "Potency": "inactive"},
      {"smiles": "CCC1=CC2CN(C1)Cc1c([nH]c3ccccc13)[C@@](C(=O)OC)(c1cc3c(cc1OC)N(C)[C@H]1[C@@](O)(C(=O)OC)[C@H](OC(C)=O)[C@]4(CC)C=CCN5CC[C@]31[C@@H]54)C2", "note": "(stereo not given in full)", "activity change, negative = inhibition": "-10.1% [at 28 µM]"},
      {"smiles": "CCN(CC)CCCCn1c(-c2ccccc2)nc2c(N(CCOC)CCOC)nc(C)nc21", "activity change, negative = inhibition": "12.3%"},
      {"smiles": "FC(F)(F)c1cccc(N2CCN(C(=S)Nc3ncnc4ccccc34)CC2)c1", "activity change, negative = inhibition": "17.5%"},
      {"smiles": "COc1ccc(C2=Nn3c(nnc3-c3ccccc3F)SC2)cc1OC1CCCC1", "activity change, negative = inhibition": "-11.8%"},
      {"smiles": "Fc1cccc(-c2nc3ccccc3s2)c1", "activity change, negative = inhibition": "-12.9%"},
      {"smiles": "Cc1cc(C)n2ncc(C(=O)Nc3ccccc3Sc3ccccc3)c2n1", "activity change, negative = inhibition": "-7.43%"},
      {"smiles": "Oc1ccc(-c2ccccc2F)c2cccnc12", "activity change, negative = inhibition": "-3.51%"},
      {"smiles": "O=C(Nc1ccc(Cl)c(S(=O)(=O)N2CCOCC2)c1)c1ccc(S(=O)(=O)N2CCCCC2)cc1", "activity change, negative = inhibition": "-1.61%"},
      {"smiles": "Cc1cc(N[S+](=O)([O-])c2ccc(NC(=O)Cc3ccc(F)c(C(F)(F)F)c3)cc2)no1", "activity change, negative = inhibition": "9.18%"},
      {"smiles": "CC(=O)N1CCN(C(=O)COC(=O)c2ccc([S+](C)(=O)[O-])c([N+](=O)[O-])c2)CC1", "activity change, negative = inhibition": "0.785%"},
      {"smiles": "CCCn1c(C)nc2c(NCC(C)(C)CN(C)C)nc(C)nc21", "activity change, negative = inhibition": "18.3%"},
      {"smiles": "CC(=O)Nc1sc2c(c1-c1nc3ccccc3s1)CCNC2", "activity change, negative = inhibition": "20.4%"},
      {"smiles": "CC(=O)Nc1ccc(NC(=S)NC(=O)c2ccc(C(C)(C)C)cc2)cc1", "activity change, negative = inhibition": "18.4%"},
      {"smiles": "O=C1CCCC2=C1C(c1[nH]ncc1Cl)N=C(Nc1nc3cc([S+](=O)([O-])N4CCOCC4)ccc3o1)N2", "note": "(stereo not given)", "activity change, negative = inhibition": "12.5%"},
      {"smiles": "Cc1ccc(S(=O)(=O)N(C)c2cccc3cccnc23)cc1", "activity change, negative = inhibition": "-11.6%"},
      {"smiles": "Cc1ccc(S(=O)(=O)Nc2cccc(C(=O)Nc3nc(-c4ccc(Cl)cc4)cs3)c2)cc1", "activity change, negative = inhibition": "12.4%"},
      {"smiles": "CC(=O)c1cccc(NC(=O)Nc2nnc(-c3ccncc3)s2)c1", "activity change, negative = inhibition": "-1.67%"},
      {"smiles": "Cc1ccc(-c2cnn(CC(=O)N(C)C(C)c3ccco3)c(=O)c2)cc1", "note": "(stereo not given)", "activity change, negative = inhibition": "-1.23%"},
      {"smiles": "COc1ccc(C2=Nn3c(nnc3-c3ccccc3OC)SC2)cc1OCC1CC1", "activity change, negative = inhibition": "16.8%"},
      {"smiles": "NC(=O)C1CCN(c2nc(-c3ccccc3Br)cs2)CC1", "activity change, negative = inhibition": "-1.34%"},
      {"smiles": "Cc1ccccc1-c1nc(NCc2ccc(-c3cccnc3)cc2)c2ccccc2n1", "activity change, negative = inhibition": "-4.94%"},
      {"smiles": "COc1ccc(-c2nc3ccccc3n2Cc2ccccc2)cc1COc1ccc(NC(C)=O)cc1", "activity change, negative = inhibition": "3.97%"},
      {"smiles": "Cc1cc(NS(=O)(=O)c2ccc(NC(=O)Cc3ccc(Cl)cc3Cl)cc2)no1", "activity change, negative = inhibition": "13.4%"}
    ]}
  ]
}
